HT1080NT lethal: kills 2HG-producing HT-1080-NT fibrosarcoma cells; HT-1080-NT fibrosarcoma viability, CellTiter-Glo ATP luminescence, 48 h; Potency, µM (titrated, usually from 46.1 µM), actives largely listed as cytotoxic; 1.6% of 360,000 active; AID 686970;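 also: NT is the 2HG producing partner of a matched IDH1 knockdown line; nearly all actives have a fitted effect of over 55% in size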
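HT-1080-NT fibrosarcoma cells (2HG-overproducing), 750 cells/well in RPMI with 5% FBS, dosed after 2 h and incubated 48 h at 37C. CellTiter-Glo luminescence normalized to DMSO and no-cell wells; concentration-response curves fitted and classed.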
IL-1B inflam inh: blocks inflammasome-driven IL-1 beta release | THP-1 LPS/ATP IL-1B secretion, AlphaLISA, 16 h; active compounds read low | activity change, % at 57.5 µM | 4.7% of 360,000 active | AID 743279; in the data active = activity change below about -50%; inconclusive = mostly about -30% to -49%
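Secreted IL-1B measured by AlphaLISA bead assay after 16 h compound exposure of THP-1 cells; compounds (final up to 57.5 uM) added 1 h before LPS (250 ng/mL) and ATP (1.25 mM) stimulation; lower signal means less secretion.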
DT40 TDP1 CPT: growth inhibition of DT40 Tdp1-/-;hTDP1 cells with camptothecin (screen for TDP1 inhibitors); 12% of 420,000 active; chicken DT40 Tdp1-/-;hTDP1 cells + 20 nM CPT, ATP luminescence, 48 h; Potency, µM (highest dose often 46.2 µM), most hits filed as inhibitors; also: nearly all actives have a fitted effect of over 55% in size
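Chicken DT40 Tdp1-/- cells complemented with human TDP1, 400 cells/well, exposed to compounds plus 20 nM camptothecin for at least 48 h at 37 C; viability read as ATP content by CellTiter-Glo luminescence.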
ELG1 repair inh: blocks ELG1-dependent DNA repair in HEK293T cells; HEK293T ELG1-luciferase reporter, luminescence, 16 h; DNA damage induced by 5-fluorouridine; Potency, µM (titrated, usually from 46.1 µM), most hits filed as inhibitors; 2.3% of 330,000 active; AID 504467; also: nearly all actives have a fitted effect of over 55% in size
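Cells (2,000 per well) received 5-fluorouridine plus test compound or DMSO and were incubated 16 hr at 37 °C, 5% CO2. Luciferase activity was read by luminescence 30 min after ONE-Glo addition; signal suppression marked inhibition of damage-induced ELG1 function.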
HT1080 IDH1KD tx: HT-1080 IDH1 knockdown cell toxicity (counter line). HT-1080 IDH1 knockdown viability, ATP luminescence, 48 h. Potency, µM (series often up to 46.1 µM), usual class: cytotoxic. 2% of 360,000 active. AID 686971
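Assay cells: HT-1080 with IDH1 knockdown, 750 per well, RPMI/5% FBS. Exposure: 48 h at 37 °C following 2 h pre-incubation. Read: CellTiter-Glo luminescence; fitted concentration-response, curve class assigned.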
DT40 TDP1 no CPT: qHTS for Inhibitors of human tyrosyl-DNA phosphodiesterase 1 (TDP1): qHTS in cells in absence of CPT | AID 686978, 2013 | DT40 Tdp1-/- hTDP1 cells, no CPT, ATP luminescence, 48 h | 15% of 420,000 active | Potency, µM (doses to about 46.2 µM), hits mostly inhibitors; also: nearly all actives have a fitted effect of over 55% in size
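Cells were dispensed at 400 per well, compounds added by pin tool, plates incubated ≥48 hr at 37 °C, then CellTiter-Glo added for 30 min at room temperature before luminescence reading. Line: DT40 Tdp1-/- complemented with hTDP1; camptothecin omitted.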
Numbers stand for hits; - = inactive; ? = inconclusive; . = no result shown; [ ] = dose if it differs, or a comment. Sampled rows, rich in hits. Any-hit rate of the full collection: about 19%. Unless noted, calls follow the shape of the dose curve; as a rule, active = well fitted curve in the direction sought with a large enough effect; inconclusive = small, poorly fitted or top-dose-only effect, or another doubt; inactive = no such curve, though single readings can be large; an effect the other way counts as inactive or inconclusive.

SMILES	HT1080NT lethal	IL-1B inflam inh	DT40 TDP1 CPT	ELG1 repair inh	HT1080 IDH1KD tx	DT40 TDP1 no CPT
COc1ccc(-c2nc(CN(CC3CCC(=O)N3)C(C)C)c(C)o2)c(C)c1C (stereo unspecified)	-	?	?	?	-	?
O=C(NCCCO)C(=O)NCC(c1ccc2c(c1)OCO2)N1CCOCC1 (stereo unspecified)	.	.	-	.	.	-
CN(C1CCCCC1)S(=O)(=O)c1ccc(S(=O)(=O)N(CC(=O)Nc2ccccc2)C2CC2)cc1	-	-	?	-	-	23.1µM
COc1ccc(CN2CCN(Cc3cc(=O)oc4cc(C)ccc34)CC2)c(OC)c1OC	-	-	26µM	?	?	16µM
CCCCN(C)c1c(C)nc2ccc(C(=O)Nc3ccc(OC)c(OC)c3)cn12	-	-	?	.	-	14.6µM
COc1ccc(OC)c(-c2cc(Cl)c3c(c2)CC(CNC(=O)c2coc4c2C(=O)CCC4)O3)c1 (stereo unspecified)	.	.	-[9.04 µM]	.	.	-
CC(=O)N(CCCc1ccc(C(C)(C)C)cc1)CCCN(C)C	-	-	15µM	-	-	?
COc1ccc(NC(=O)c2ccc(-c3ccccc3)cc2)cc1S(=O)(=O)N1CCOCC1	-	-	-	?	-	-
CCCCCCCCCCCCCCCC(=O)OCCC1CCN(CCCN2c3ccccc3Sc3ccc(S(=O)(=O)N(C)C)cc32)CC1	.	.	-	.	.	-
CCc1cccc(C)c1NC(=O)COC(=O)C1CCN(S(=O)(=O)c2ccccc2)CC1	-	-	-	-	-	-
C=CCOC(=O)C(C#N)c1nc2ccccc2nc1N1CCN(c2ccccc2OC)CC1 (stereo unspecified)	-	-	?	13µM	-	?
CC(=O)c1c(C)n(-c2cccc(Cl)c2)c2ccc(OC(=O)c3ccccc3)cc12	.	.	?	.	.	29µM
Cn1c(-c2ccccc2)c(CCO)c2ccccc21	-	-	-	-	-	-
Cc1ccc(C)c(NC(=O)CSc2nc(=O)n(Cc3ccccn3)c3c2CCC3)c1	.	.	-	.	.	?
CCCN(C(=O)c1cc2ccc3cccnc3c2[nH]1)c1ccc(F)cc1	.	.	-	.	.	-
COc1ccc(Nc2nc3ccc(C)cn3c(=O)c2/C=N/O)cc1	-	-	5.8µM	?	-	6.51µM
O=C(CSc1ccc(Cl)cc1)Nc1ccc(N2CCN(C(=O)c3ccc(Cl)cc3)CC2)cc1	-	-	18µM	-	?	15µM
CCOc1ccc(NC(=O)c2sc3nc4c(c(-c5ccccc5)c3c2N)C(=O)CC(C)(C)C4)cc1	.	.	?	.	.	-
COc1ccc2nc3cc(Cl)ccc3c(Nc3cc(C(C)C)c(O)cc3C)c2c1	21µM	-90	23µM	?	?	?
CCOC(=O)c1cccc(NC(=O)c2cc3c(=O)n(C)c4ccccc4c3n2C)c1	.	.	?	.	.	21µM
Cc1ccc(Nc2nc(NCc3cccs3)nc3ccsc23)c(C)c1	?	-51.0	23.1µM	.	?	9.2µM
O=C(Nc1ccnn1C1CCN(Cc2c[nH]c3ccccc23)CC1)c1ccccc1	-	?	-	-	-	-
CN(C)Cc1cc(C(C)(C)c2ccccc2)ccc1O	-	?	23µM	.	-	?
CC(C)(C)c1cc(NS(=O)(=O)c2ccc(Br)s2)no1	-	-	-	-	-	-
COc1cc(NC(=O)c2cc3nc(-c4ccccc4)cc(-c4ccccc4)n3n2)c(OC)cc1Cl	.	.	-	.	.	-
SMILES	HT1080NT lethal	IL-1B inflam inh	DT40 TDP1 CPT	ELG1 repair inh	HT1080 IDH1KD tx	DT40 TDP1 no CPT
O=C(CCn1c(=O)c2cccn2c2ccc(F)cc21)NCCc1ccccc1	-	-	20.6µM	?	-	18.4µM
O=C(Cn1c(=O)c2ccccc2n(CC(=O)Nc2ccc(F)cc2)c1=O)NCCc1ccccc1	.	.	-	.	.	?
CCCN(CCC)Cc1c(C(=O)N/N=C/C(C)=C\c2ccccc2)nnn1-c1nonc1N	-	-68	16µM	?	?	26µM
Cc1nc2ccccc2c(N)c1C(=O)/C=C/c1ccccc1	?	-100	?	?	12µM	?
Cc1ccc(C)c(NC(=S)NCc2cccs2)c1	-	-	?	-	-	29µM
CCc1ccc(-n2c(C)cc(/C=N/NC(=O)OC)c2C)cc1	-	-	?	-	-	26µM
O=C(Cc1ccccc1[N+](=O)[O-])Nc1cccc(S(=O)(=O)NC2=NCCCCC2)c1	-	-	-	?	-	-
CC1(C(=O)NS(=O)(=O)c2ccc3ccccc3c2)CCN1C(=O)CC1CCCCC1 (stereo unspecified)	-	-	-	.	-	-
Cc1c(/C=N/NC(=O)CNc2ccccc2)c2ccccn2c1C(=O)c1ccc(Cl)cc1	-	?	?	23.1µM	-	?
Cc1cc(=O)oc2cc(OC(C)C(=O)NCc3ccccn3)ccc12 (stereo unspecified)	-	-	-	-	-	-
COc1ccc2sc(N(CCCN(C)C)C(=O)c3ccc(S(=O)(=O)N4CCc5ccccc5C4)cc3)nc2c1	?	-118	4.1µM	?	?	4.6µM
CC(=O)Nc1ccc(-c2nnc(SCC(=O)c3ccc4c(c3)Cc3ccccc3-4)n2C)cc1	-	-	13µM	-	?	12µM
COc1cc(C(C)=O)ccc1OCC(O)CN1CCN(c2ccccn2)CC1 (stereo unspecified)	-	-56	?	-	-	-
O=S(=O)(c1ccccc1)[C@@]1(c2ccc(Br)cc2)C[C@@H]2ON=C(c3cccc(Br)c3)[C@@H]2C1	-	-	?	-	-	18.4µM
COc1cccc(CN(C(=O)c2oc3ccccc3c2C)C2CCS(=O)(=O)C2)c1 (stereo unspecified)	.	.	?	.	.	20.6µM
CSc1ccccc1OCc1cc(C(=O)N(C)CCn2nc(C)cc2C)no1	-	-	15µM	-	-	21µM
CCN1C(=O)c2ccccc2S(=O)c2ccc(C(=O)N3CCCCCC3)cc21 (stereo unspecified)	-	-	?	-	-	?
COc1cccc(C(=O)OCC(=O)Nc2cc(C)on2)c1OC	-	-	-	-	-	-
